Experimental data reported in PubChem BioAssay (NCI).
This is part of a sample that, as a whole, favours compounds with a hit. Of some 83,000 tested, about 20% had one in any assay.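 Each cell line was grown in a 96-well plate and treated with one concentration of compound for 48 hours. Values below 10 were considered active.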 Activity calls are given as the source filed them.

What was measured:
Assay in all cases: NCI-60 one-dose screen, 48 h (100 = growth as untreated, 0 = no growth, -100 = all killed)
Details in all cases: 10 µM unless noted
HCT-15 colon = system: HCT-15 colon
HT29 colon = system: HT29 colon
SNB-75 CNS = system: SNB-75 CNS
SNB-19 CNS = system: SNB-19 CNS
U251 CNS = system: U251 CNS
PC-3 prostate = system: PC-3 prostate
SK-MEL-5 melanoma = system: SK-MEL-5 melanoma
UACC-62 melanoma = system: UACC-62 melanoma
SK-MEL-28 melanoma = system: SK-MEL-28 melanoma
SK-MEL-2 melanoma = system: SK-MEL-2 melanoma
EKVX NSCLC = system: EKVX NSCLC
SN12C renal = system: SN12C renal
UO-31 renal = system: UO-31 renal
TK-10 renal = system: TK-10 renal
ACHN renal = system: ACHN renal
CAKI-1 renal = system: CAKI-1 renal
A498 renal = system: A498 renal
CCRF-CEM leukemia = system: CCRF-CEM leukemia
MOLT-4 leukemia = system: MOLT-4 leukemia
LOX IMVI melanoma = system: LOX IMVI melanoma

Measured: growth

COc1ccc(-c2nc3ccc(-c4nnc(SCc5ccccc5)o4)cc3[nH]2)cc1
active: HCT-15 colon -17.4% | HT29 colon 9.58% | SNB-75 CNS -82.8% | SNB-19 CNS 2.92% | U251 CNS -77.1% | SK-MEL-5 melanoma -21.7% | UACC-62 melanoma -72.3% | SK-MEL-28 melanoma -36.3% | EKVX NSCLC -0.06% | SN12C renal -66.3% | UO-31 renal -44.2% | TK-10 renal -35.3% | ACHN renal -85.2% | CAKI-1 renal -77.1% | A498 renal -36.2%
inactive: PC-3 prostate 20.1% | SK-MEL-2 melanoma 11% | CCRF-CEM leukemia 13.9% | MOLT-4 leukemia 11.5%

Cc1ccc2nc(SCc3ccccc3F)n(-c3ccccc3)c(=O)c2c1
inactive: HCT-15 colon 83.3% | HT29 colon 78.7% | SNB-75 CNS 156% | SNB-19 CNS 96.8% | U251 CNS 99.4% | PC-3 prostate 77.9% | SK-MEL-5 melanoma 93.9% | UACC-62 melanoma 74.3% | SK-MEL-28 melanoma 100% | SK-MEL-2 melanoma 102% | EKVX NSCLC 59.9% | SN12C renal 90.6% | UO-31 renal 83.7% | TK-10 renal 90.2% | ACHN renal 92.9% | CAKI-1 renal 83.3% | A498 renal 137% | CCRF-CEM leukemia 73% | MOLT-4 leukemia 73.3%

O=C(N/N=C/c1occc1Br)c1[nH]c2ccc(Br)cc2c1-c1ccccc1
active: HCT-15 colon -78% | HT29 colon -68.7% | SNB-75 CNS -78.2% | SNB-19 CNS -97.1% | U251 CNS -82.6% | PC-3 prostate -51.3% | SK-MEL-5 melanoma -97.6% | UACC-62 melanoma -95% | LOX IMVI melanoma -100% | EKVX NSCLC -94.1% | SN12C renal -83.8% | UO-31 renal -87.1% | TK-10 renal -76.5% | ACHN renal -100% | CAKI-1 renal -91.5% | A498 renal -89.6% | CCRF-CEM leukemia 4.68% | MOLT-4 leukemia -15.2%

O=C(CSc1nnc(-c2ccc(-c3nc4ccc(Cl)cc4[nH]3)cc2)o1)Nc1ccc(Br)cc1
inactive: HCT-15 colon 18.6% | HT29 colon 28.6% | SNB-75 CNS 46% | EKVX NSCLC 41.9% | UO-31 renal 36.6% | TK-10 renal 75.9% | A498 renal 162% | MOLT-4 leukemia 13.9%
active: SNB-19 CNS -17.5% | U251 CNS -89.8% | PC-3 prostate -29.1% | SK-MEL-5 melanoma -6.99% | UACC-62 melanoma -53.4% | SK-MEL-28 melanoma -80.6% | SK-MEL-2 melanoma 5.03% | SN12C renal -22.3% | ACHN renal -69.1% | CAKI-1 renal -25.1% | CCRF-CEM leukemia 9.42%

N#CC1=C(c2ccco2)Nc2c(c(-c3ccccc3)nn2-c2ccccc2)C12C(=O)Nc1ccc(Br)cc12 (configuration not stated)
inactive: HCT-15 colon 38.6% | HT29 colon 49.5% | SNB-19 CNS 60% | PC-3 prostate 24.1% | SK-MEL-5 melanoma 59% | UACC-62 melanoma 51.5% | LOX IMVI melanoma 21.3% | SK-MEL-2 melanoma 87% | EKVX NSCLC 56.2% | UO-31 renal 59.8% | TK-10 renal 65.9% | ACHN renal 49.3% | CAKI-1 renal 55.9% | A498 renal 124% | CCRF-CEM leukemia 35.5% | MOLT-4 leukemia 36.2%
active: SNB-75 CNS -8.95% | U251 CNS 1.85% | SN12C renal 5.11%

CC(Nc1ncnc2ccc(-c3ccc4oc(N)nc4c3)cc12)c1ccccc1 (configuration not stated)
active: HCT-15 colon 5.13% | SNB-75 CNS -82.8% | U251 CNS -22.8% | SK-MEL-5 melanoma -75.3% | LOX IMVI melanoma -97.7% | EKVX NSCLC 5.01% | SN12C renal -17.7% | UO-31 renal -76.4% | TK-10 renal -41.4% | ACHN renal -64.2% | CAKI-1 renal -40.6% | CCRF-CEM leukemia 2.38% | MOLT-4 leukemia -39.9%
inactive: HT29 colon 29.5% | SNB-19 CNS 20.3% | PC-3 prostate 34.4% | UACC-62 melanoma 11.9% | SK-MEL-2 melanoma 34.6% | A498 renal 49.8%

O=C1c2cccc3c(N4CCN(c5ccccc5)CC4)ccc(c23)C(=O)N1c1cccc(-c2nn(-c3ccccc3)cc2-c2nc3ccccc3s2)c1
inactive: HCT-15 colon 112% | HT29 colon 116% | SNB-75 CNS 98.1% | SNB-19 CNS 100% | U251 CNS 100% | PC-3 prostate 85.9% | SK-MEL-5 melanoma 99% | UACC-62 melanoma 91.4% | LOX IMVI melanoma 94.5% | SK-MEL-2 melanoma 106% | EKVX NSCLC 86.6% | SN12C renal 103% | UO-31 renal 68.1% | TK-10 renal 129% | ACHN renal 94.9% | CAKI-1 renal 83.3% | A498 renal 126% | CCRF-CEM leukemia 98.8% | MOLT-4 leukemia 99.4%
